This passage reports Potency results from PubChem BioAssay (Tox21).

Assay [1] in a line: Nuclear factor erythroid 2-related factor 2/antioxidant responsive element (Nrf2/ARE) small molecule agonists: qHTS cell viability counter screen in human keratinocytes (AID 1919968; active means well fitted curve in the direction sought with a large enough effect in the repeat runs; an effect the other way counts as inactive or inconclusive; further: nearly all actives have a fitted effect of over 55% in size; further: potency means the concentration at half of the fitted maximal effect). The procedure, abridged: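 KeratinoSens HaCaT cells, 1,500/well, preincubated 5 h, then exposed to compounds in DMSO for 23 h at 37 C/5% CO2. Viability read as CellTiter-Fluor fluorescence after 1 h, in the same wells as the ARE-luciferase read.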
Background: In qHTS, concentration-response curves come from the screen itself.

Assay [2] concerns the target KiSS-1 receptor (Homo sapiens) (UniProt Q969F8). Nature of the assay: Human kisspeptin (KISS1R) small molecule agonists, calcium flux assay in KISS1R-HEK293 cells (AID 1920064; active means well fitted curve in the direction sought with a large enough effect in the repeat runs; an effect the other way counts as inactive or inconclusive). The procedure, abridged:
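HEK293 cells stably expressing human KISS1R were loaded with calcium dye for 1 h at 37 C, then given compound; fluorescence (Ex/Em 480/540) was read kinetically for 3 min. Fifteen concentrations, triplicate.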
Background: Calcium flux is commonly read through the fluorescence of an indicator in the cells.

Assay [3] can be described thus: G protein-coupled receptor (GPCR) small molecule agonists, calcium flux assay: HEK293 wild type cell line counter screen (AID 1920065). A digest of the protocol:
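Wild-type HEK293 cells plated 18 h, loaded with calcium dye 1 h at 37 C, then compounds added in agonist mode (ATP as positive control). Kinetic fluorescence Ex/Em 480/540 recorded 3 min at 1 sec intervals; 15 concentrations, triplicate.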

The nature of assay [4]: p53 small molecule agonists, cell-based qHTS assay with human liver microsomes (AID 1963577). A digest of the protocol: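 p53RE-bla reporter cells were pre-incubated 5 h at 37 C, then treated with compounds plus human liver microsomes (0.5 mg/mL final) and NADPH (0.5 mg/mL final) for 16 h at 37 C. Beta-lactamase activity was read by LiveBLAzer fluorescence after 2 h at room temperature.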

Assay [5] in a line: p53 small molecule agonists, cell-based qHTS assay with rat liver microsomes (AID 1963578). The procedure, abridged:
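p53RE-bla cells were exposed to compounds together with rat liver microsomes (0.5 mg/mL final) and NADPH (0.5 mg/mL final) for 16 h at 37 C, then read by LiveBLAzer beta-lactamase fluorescence after 2 h at room temperature.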

The nature of assay [6]: p53 small molecule agonists, cell-based qHTS assay with human liver microsomes: qHTS cell viability counter screen (AID 1963579). Further: nearly all actives have a fitted effect of over 45% in size. The procedure, abridged:
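p53RE-bla cells (4,000/well) were pre-incubated 5 h at 37 C, then given compounds in DMSO plus human liver microsomes (0.5 mg/mL final) and NADPH (0.5 mg/mL final) for 16 h at 37 C. Viability was read by CellTiter-Glo luminescence.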

Assay [7] in a line: p53 small molecule agonists, cell-based qHTS assay with rat liver microsomes: qHTS cell viability counter screen (AID 1963580). Further: nearly all actives have a fitted effect of over 45% in size. A digest of the protocol: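 Intracellular ATP, by CellTiter-Glo luminescence, defines viability. HCT-116 p53RE-bla cells, 4,000 per well, were compound-treated in the presence of rat liver microsomes and NADPH for 16 h at 37 C.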
The nature of assay [8]: p53 small molecule agonists, cell-based qHTS assay: qHTS cell viability counter screen (AID 1963581). Further: nearly all actives have a fitted effect of over 45% in size. A digest of the protocol: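 p53RE-bla HCT-116 cells, compounds added 5 h after plating and incubated 16 h at 37 C. Cytotoxicity measured in the same wells as intracellular ATP by CellTiter-Glo luminescence after 30 min at room temperature.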
Assay [9] is described as follows: p53 small molecule agonists, cell-based qHTS assay (AID 1963582; active means well fitted activation curve with a large enough effect in the signal ratio in the repeat runs, not every such curve was filed as active; the % refers to the signal ratio). A digest of the protocol:
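p53RE-bla reporter cells, compounds added in DMSO after 5 h plating, incubated 16 h at 37 C. Beta-lactamase read via 2 h room-temperature LiveBLAzer B/G FRET substrate, fluorescence intensity.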

Assay [10] addresses 5-hydroxytryptamine receptor 2A (Homo sapiens) (UniProt P28223). In words: 5-hydroxytryptamine receptor 2A (HTR2A) small molecule antagonists, cell-based qHTS assay (AID 1963586). Further: nearly all actives have a fitted effect of over 45% in size. The procedure, abridged:
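Antagonist-mode intracellular calcium assay: DOI (4 nM) added after 5 min compound pre-incubation at room temperature to dye-loaded HTR2A-CHO cells. Fluorescence followed for 3 min, sampled every second.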

For assay [11] the target is unchanged. Nature of the assay: 5-hydroxytryptamine receptor 2A (HTR2A) small molecule agonists, cell-based qHTS assay (AID 1963587). Further: nearly all actives have a fitted effect of over 30% in size. A digest of the protocol: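 Kinetic calcium-flux fluorescence (2 min, 1 sec intervals) after compound addition in agonist mode. HTR2A-CHO cells were cultured 18 h, then dye-loaded 1 h at 37 C.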
Assay [12] addresses Muscarinic acetylcholine receptor M1 (Homo sapiens) (UniProt P11229). In words: Cholinergic receptor muscarinic 1 (CHRM1) small molecule antagonists, cell-based qHTS assay (AID 1963588). Further: nearly all actives have a fitted effect of over 40% in size. A digest of the protocol:
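CHRM1-CHO calcium-flux assay, antagonist mode. Cells were seeded 18 h, dye-loaded 1 h at 37 C and given compound for 5 min at RT, then acetylcholine was added at 50nM. FDSS fluorescence was read 3 min; 15 concentrations, three runs.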

Assay [13] has the same target. Nature of the assay: Cholinergic receptor muscarinic 1 (CHRM1) small molecule agonists, cell-based qHTS assay (AID 1963589). Further: nearly all actives have a fitted effect of over 35% in size. The procedure, abridged:
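CHO cells stably expressing human CHRM1 were loaded with calcium dye for 1 h at 37 C, then compound was added in agonist mode. Intracellular calcium fluorescence was followed kinetically at 1 s intervals. Fifteen concentrations were tested in three independent runs.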

Assay [14] in a line: cAMP Responsive Elements (CRE) small molecule agonists, cell-based qHTS assay (AID 1963590). The procedure, abridged:
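CRE-bla HEK 293T cells, 2,000/well in DMEM with 10% dialyzed FBS and 25 mM HEPES, pre-incubated 18 h at 37 C, then exposed to compound 3 h at 37 C. Beta-lactamase reporter read with LiveBLAzer B/G FRET substrate after 2 h at room temperature.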

Assay [15] can be described thus: cAMP Responsive Elements (CRE) small molecule antagonists, cell-based qHTS assay (AID 1963591; active means well fitted inhibition curve with a large enough effect in the signal ratio in the repeat runs, not every such curve was filed as active; the % refers to the signal ratio; further: potency means the concentration at half of the fitted maximal effect). A digest of the protocol: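 CRE-bla HEK293T cells plated 18 h, then given compound plus NKH477 at 0.25 uM final for 3 h at 37C. Beta-lactamase reporter read with LiveBLAzer B/G FRET substrate after 2 h at room temperature.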
The target of assay [16] is Beta-2 adrenergic receptor (Homo sapiens) (UniProt P07550). Nature of the assay: Adrenergic beta2 receptor (ADRB2) small molecule antagonists, cell-based qHTS assay (AID 1963592). Further: series mostly up to about 92 µM; nearly all actives have a fitted effect of over 50% in size. A digest of the protocol:
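Cells (CHO, stable ADRB2 overexpression) incubated 18-20hr at 37C; compounds added from DMSO; agonist mix (1nM isoproterenol, 100uM IBMX, 25uM Ro-20-1724) added; 0.5hr RT; d2-cAMP and anti-cAMP-cryptate added; 1hr RT; 665/615 nm read.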

Assay [17] has as its target D(2) dopamine receptor (Homo sapiens) (UniProt P14416). Nature of the assay: Dopamine D2 receptor (DRD2) small molecule agonists, cell-based qHTS assay (AID 1963594). Further: nearly all actives have a fitted effect of over 35% in size. The procedure, abridged: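 cAMP accumulation in DRD2-HEK293 cells measured by HTRF after 1 h detection; compounds added 10 min before NKH477 (200nM […]) forskolin-analogue stimulation, 30 min at room temperature, with Ro20-1724 present at 0.1 mM final.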

The target is the same in assay [18]. In words: Dopamine D2 receptor (DRD2) small molecule antagonists, cell-based qHTS assay (AID 1963595; active means well fitted inhibition curve with a large enough effect in the signal ratio in the repeat runs, with a control signal flat; the % refers to the signal ratio). A digest of the protocol:
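Antagonist mode in DRD2-HEK293 cells: after compound addition with 0.1 mM Ro20-1724, cells received quinpirole (12 nM) and NKH477 (200 nM) for 30 min at room temperature; HTRF cAMP read after 1 h detection.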

The target of assay [19] is Beta-2 adrenergic receptor (Homo sapiens) (UniProt P07550). In words: Adrenergic beta2 receptor (ADRB2) small molecule agonists, cell-based qHTS assay (AID 1963593).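 Further: CHO cells stably overexpressing human ADRB2.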 A digest of the protocol: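 CHO cells stably over-expressing ADRB2 were plated overnight at 37C, then dosed with compounds plus a stimulation mix containing 100uM IBMX and 25uM Ro-20-1724 for 0.5hr at room temperature. cAMP was measured by HTRF competition, 1hr.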

Molecules are shown by their SMILES. Inconclusive results are not listed. Active and inactive are the calls of the source. Unless noted, the call rests on the fitted dose curve.

Sequence of D(2) dopamine receptor (Homo sapiens) (P14416 whole entry, looked up): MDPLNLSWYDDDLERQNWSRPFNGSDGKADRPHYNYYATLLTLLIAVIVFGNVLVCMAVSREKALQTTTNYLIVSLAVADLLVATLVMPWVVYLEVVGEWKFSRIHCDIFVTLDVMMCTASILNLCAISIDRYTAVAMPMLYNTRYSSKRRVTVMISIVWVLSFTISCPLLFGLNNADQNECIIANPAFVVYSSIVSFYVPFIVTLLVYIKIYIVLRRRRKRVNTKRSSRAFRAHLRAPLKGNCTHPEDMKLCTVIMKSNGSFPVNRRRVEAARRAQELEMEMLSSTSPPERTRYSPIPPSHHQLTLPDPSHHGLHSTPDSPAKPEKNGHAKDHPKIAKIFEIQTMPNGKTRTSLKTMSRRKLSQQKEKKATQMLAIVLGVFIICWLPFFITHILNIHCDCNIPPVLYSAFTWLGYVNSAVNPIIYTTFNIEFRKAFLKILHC
Sequence of KiSS-1 receptor (Homo sapiens) (Q969F8 whole entry, looked up): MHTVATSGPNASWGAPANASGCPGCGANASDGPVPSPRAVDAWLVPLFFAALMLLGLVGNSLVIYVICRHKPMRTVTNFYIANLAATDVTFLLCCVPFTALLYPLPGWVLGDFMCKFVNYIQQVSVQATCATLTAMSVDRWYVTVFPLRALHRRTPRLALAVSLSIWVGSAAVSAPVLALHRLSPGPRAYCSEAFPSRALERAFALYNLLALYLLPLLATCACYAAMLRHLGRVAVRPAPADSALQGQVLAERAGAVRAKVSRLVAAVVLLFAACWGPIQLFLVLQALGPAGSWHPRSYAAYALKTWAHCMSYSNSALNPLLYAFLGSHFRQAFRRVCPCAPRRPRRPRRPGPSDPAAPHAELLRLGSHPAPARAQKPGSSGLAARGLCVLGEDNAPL
Sequence of Beta-2 adrenergic receptor (Homo sapiens) (P07550 whole entry, looked up): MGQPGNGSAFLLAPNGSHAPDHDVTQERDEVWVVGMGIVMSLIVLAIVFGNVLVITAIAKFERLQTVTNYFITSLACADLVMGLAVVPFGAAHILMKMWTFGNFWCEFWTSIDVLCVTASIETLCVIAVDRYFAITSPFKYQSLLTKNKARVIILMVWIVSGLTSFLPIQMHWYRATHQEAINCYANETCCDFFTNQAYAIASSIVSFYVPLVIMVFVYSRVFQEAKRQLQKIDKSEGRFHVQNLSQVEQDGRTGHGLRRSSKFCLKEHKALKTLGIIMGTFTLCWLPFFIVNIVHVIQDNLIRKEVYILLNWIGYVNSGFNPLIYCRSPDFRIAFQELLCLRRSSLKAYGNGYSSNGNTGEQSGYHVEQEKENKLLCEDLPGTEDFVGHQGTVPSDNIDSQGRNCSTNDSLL
Sequence of Muscarinic acetylcholine receptor M1 (Homo sapiens) (P11229 whole entry, looked up): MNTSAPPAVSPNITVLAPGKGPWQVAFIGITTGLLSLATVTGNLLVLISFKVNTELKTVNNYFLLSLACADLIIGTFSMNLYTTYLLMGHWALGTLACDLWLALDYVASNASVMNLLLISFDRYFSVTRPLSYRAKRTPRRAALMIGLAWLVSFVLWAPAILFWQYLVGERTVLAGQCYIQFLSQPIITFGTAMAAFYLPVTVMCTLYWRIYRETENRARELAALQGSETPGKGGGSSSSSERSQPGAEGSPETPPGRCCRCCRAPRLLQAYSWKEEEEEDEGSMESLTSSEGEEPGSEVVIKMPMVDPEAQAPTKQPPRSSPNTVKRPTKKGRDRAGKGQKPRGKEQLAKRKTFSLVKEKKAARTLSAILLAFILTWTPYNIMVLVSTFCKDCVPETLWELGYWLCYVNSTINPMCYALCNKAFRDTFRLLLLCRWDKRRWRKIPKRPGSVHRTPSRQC
Sequence of 5-hydroxytryptamine receptor 2A (Homo sapiens) (P28223 whole entry, looked up): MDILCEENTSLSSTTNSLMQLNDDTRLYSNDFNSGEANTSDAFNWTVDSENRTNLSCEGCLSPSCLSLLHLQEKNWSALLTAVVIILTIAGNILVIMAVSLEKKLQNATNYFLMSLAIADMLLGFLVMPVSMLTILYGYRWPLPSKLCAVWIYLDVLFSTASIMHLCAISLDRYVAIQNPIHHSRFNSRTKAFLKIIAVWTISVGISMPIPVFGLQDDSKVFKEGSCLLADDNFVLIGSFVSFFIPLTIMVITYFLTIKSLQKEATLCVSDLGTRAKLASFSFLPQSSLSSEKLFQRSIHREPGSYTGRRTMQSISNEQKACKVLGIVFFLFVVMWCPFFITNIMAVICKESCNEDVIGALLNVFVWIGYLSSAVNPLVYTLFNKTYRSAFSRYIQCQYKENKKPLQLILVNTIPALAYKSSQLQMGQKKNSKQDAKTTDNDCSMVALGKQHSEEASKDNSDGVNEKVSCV

Take `O=P(O)(O)OP(=O)(O)O`: the Potency entry in assay [1], in assay [2], in [3], in [4], in [5] and in [6] was “inactive” throughout. Besides, the Potency result in [7], in [8], in assay [9], in assay [10], in assay [11] and in assay [12] was “inactive” throughout. Moreover, the Potency result in [13], in assay [14], in assay [15], in [16], in [17] and in assay [18] was “inactive” in each case.
With `O=C(Oc1cccc2cccnc12)c1ccccc1`, the Potency in [1] is 2.98 µM (active); in [15], 23.7 µM (active). Moreover, the Potency entry in assay [2], in [3], in assay [4], in assay [5], in assay [6] and in assay [7] was “inactive” in each case. In addition, the Potency entry in [8], in assay [9], in assay [10], in [11], in assay [12] and in assay [13] was “inactive” in each case. The Potency result in assay [14], in [16], in assay [17] and in [18] was “inactive” each time.
For the compound `CN1CCN(C)CC1`, the Potency result in [1], in assay [2], in assay [3], in assay [4], in assay [5] and in [6] was “inactive” each time. Moreover, the Potency result in assay [7], in assay [8], in [9], in [10], in [11] and in [12] was “inactive” throughout. Further, the Potency result in assay [13], in assay [14], in assay [15], in assay [16], in assay [17] and in assay [18] was “inactive” throughout.
Consider `CCCC(=O)OC(C)(C)Cc1ccccc1`, for which the Potency result in assay [1], in assay [2], in assay [3], in assay [4], in assay [5] and in assay [6] was “inactive” each time. Besides, the Potency entry in [7], in [8], in assay [9], in [10], in assay [11] and in [12] was “inactive” each time. The Potency entry in assay [13], in [14], in assay [15], in assay [16], in assay [17] and in assay [18] was “inactive” each time.
On to `Nc1c(Cl)cc(Cl)cc1[N+](=O)[O-]`, for which the Potency entry in [1], in assay [2], in assay [3], in assay [4], in assay [5] and in assay [6] was “inactive” throughout. The Potency result in assay [7], in [8], in [9], in [10], in assay [11] and in assay [12] was “inactive” throughout. The Potency result in assay [13], in assay [14], in assay [16], in [19], in assay [17] and in [18] was “inactive” in each case.
On to `CC(=O)OCC=C(C)C`, for which the Potency entry in assay [1], in assay [2], in assay [3], in assay [4], in assay [5] and in [6] was “inactive” throughout. Also, the Potency result in [7], in [8], in [9], in [10], in assay [11] and in assay [12] was “inactive” each time. In addition, the Potency result in assay [13], in assay [14], in assay [15], in assay [16], in [19] and in [17] was “inactive” throughout. Also, the Potency entry in assay [18] was “inactive”.
